The list is not random: actives were taken first. Their share in the collection is about 10%.
G9a block = inhibitors of human histone lysine methyltransferase G9a; Potency, µM (series often up to 102 µM), for inactives: top-dose activity, negative = inhibition, hits mostly inhibitors; AID 504332; actives 8.8% (n = 350,000); Q96KQ7; G9a H3K9 monomethylation, AlphaScreen, 2 h; note: % is set by controls: 0 for no effect and ±100 for the full control effect; nearly all actives have a fitted effect of over 75% in size
Target sequence (Q96KQ7 913-1193 limits assumed): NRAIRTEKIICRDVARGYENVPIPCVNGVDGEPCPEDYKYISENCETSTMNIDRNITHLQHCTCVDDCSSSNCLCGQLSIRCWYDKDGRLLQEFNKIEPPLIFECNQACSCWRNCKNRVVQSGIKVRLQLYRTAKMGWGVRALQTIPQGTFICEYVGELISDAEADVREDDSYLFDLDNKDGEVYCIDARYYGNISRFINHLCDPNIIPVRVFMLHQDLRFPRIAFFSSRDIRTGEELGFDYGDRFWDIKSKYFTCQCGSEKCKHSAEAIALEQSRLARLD
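Step 1: enzyme (final 20 nM) with compound, 15 min RT. Step 2: substrate peptide 500 nM and SAM 20 uM, 2 h RT. Step 3: anti-H3K9me1 antibody and AlphaScreen beads, 10 min, then plate read.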
HP1b binding inh = blocks HP1-beta chromodomain binding to methylated histone tails; P83916; AlphaScreen HP1-beta / biotin-H3K9me3 peptide binding; Potency, µM (highest dose often 114 µM), for the others: at the top dose activity change, negative = inhibition, hits mostly inhibitors; actives 0.56% (n = 390,000); note: nearly all actives have a fitted effect of over 70% in size
Target sequence (P83916 whole entry, looked up): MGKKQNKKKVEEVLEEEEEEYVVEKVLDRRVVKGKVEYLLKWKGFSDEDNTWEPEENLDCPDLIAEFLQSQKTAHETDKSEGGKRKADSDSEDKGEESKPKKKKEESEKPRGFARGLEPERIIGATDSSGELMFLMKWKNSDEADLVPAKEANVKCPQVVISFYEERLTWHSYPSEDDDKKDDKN
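HP1-beta protein (50 nM final) preincubated 30 min at room temperature with biotinylated H3(1-18)K9me3 peptide (50 nM) in PBS pH 7.4, 0.01% Tween-20, then compound added for 30 min. AlphaScreen streptavidin donor/nickel chelate acceptor beads (10 ug/mL final), 30 min dark, luminescence read.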
GLS inhibitor = glutaminase GLS (human) inhibition; O94925; GLS enzymatic activity, qHTS titration; Potency, µM (top dose mostly 45.5 µM), for inactives: at the highest dose activity change, negative = inhibition, hits mostly inhibitors; actives 0.21% (n = 410,000); note: % is set by controls: 0 for no effect and ±100 for the full control effect
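Compounds were pin-transferred onto hKGA, after which L-glutamine (1 mM solution) and a detection mix of glutamate oxidase, HRP and Amplex Red were added. Initial and 30 min RT fluorescence reads were collected.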
BAZ2B inh = blocks human BAZ2B; Q9UIF8; AlphaScreen BAZ2B-H3K14Ac peptide displacement; Potency, µM (highest dose often 114 µM), without a hit: top-dose activity change, negative = inhibition, hits mostly inhibitors; actives 4.4% (n = 360,000); AID 504333; note: % is set by controls: 0 for no effect and ±100 for the full control effect; nearly all actives have a fitted effect of over 60% in size
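BAZ2B 50 nM plus b-H3(5-23)K14Ac 50 nM, PBS pH 7.4/0.01% Tween-20, 30 min RT; compound added (max 110 uM), 30 min RT; streptavidin donor/Ni-chelate acceptor beads 10 ug/mL final, 20 min dark; AlphaScreen read.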
JMJD2A Tudor inh = inhibitors of human JMJD2A Tudor domain; O75164; AlphaScreen JMJD2A-Tudor / H3K4me3 peptide binding; Potency, µM (series often up to 114 µM), for inactives: at the highest dose activity change, negative = inhibition, usual class: inhibitors; actives 4.4% (n = 390,000); note: % is set by controls: 0 for no effect and ±100 for the full control effect; nearly all actives have a fitted effect of over 50% in size
Starred values were filed as active, the others as inactive; ? = inconclusive; · = no result shown; [ ] = remark or other dose. Calls come from the whole dose curve; as a rule, active = well fitted curve in the direction sought with a large enough effect; inconclusive = small, poorly fitted or top-dose-only effect, or another doubt; inactive = no such curve, though single readings can be large; an effect the other way counts as inactive or inconclusive. Potency is the fitted concentration of half-maximal effect.

SMILES | G9a block | HP1b binding inh | GLS inhibitor | BAZ2B inh | JMJD2A Tudor inh
O=C(NN1CCOCC1)c1sc2cccc(F)c2c1Cl | 28µM* | 13% | 18% | -21% | -30%
COc1ccc(Nc2cccccc2=O)cc1 | ? | -3% | 27% | -36% | ?
COc1cc(C(=O)Nc2c(C(=O)O)[nH]c3ccccc23)cc(OC)c1OC | 16µM* | 23% | 19% | -11% | -14%
CC(=O)N1CCc2c(sc3c2c(=O)n(-c2ccccc2)c(=O)n3CC(=O)Nc2cccc(C)c2)C1 | 0%[59 µM] | 18% | -13% | -1% | -19%
CN(C)c1ccc(CC(=O)N2CCCCC2c2cc(C(=O)Nc3cccc(C#N)c3)no2)cc1 (stereo unspecified) | · | · | 6% | · | ·
Cc1ccc(/C=C2/C(=O)ON=C2c2ccccc2)o1 | 13µM* | ? | ? | 28µM* | 79µM*
CN=c1scc(-c2ccc(OC)cc2)n1/N=C(\C)c1cccnc1 | 32µM* | 45µM* | 5% | 32µM* | 50µM*
Cc1ccc(C)c(N(C)C(=O)C2CCN(S(=O)(=O)c3cccc4nsnc34)CC2)c1 | -1%[59 µM] | 30% | -1% | · | -19%
COc1ccc(CCNC(=O)c2cnc3sc(N4CCOCC4)nn3c2=O)cc1OC | -2%[59 µM] | 17% | -5% | 1% | -5%
Nc1nc(N)c(N=O)c(Nc2cccc(Cl)c2)n1 | · | · | -9% | · | ·
CCCCOc1ccc(C(=O)CCN2CCCCC2)cc1 | 10µM* | 84% | 1% | -23% | -8%
COc1ccc(S(=O)(=O)N2CCC(C(=O)NCc3ccc(C)cc3)CC2)cc1 | -11% | 14%[57 µM] | -4% | -12% | -1%
C#CCOCCOCCOCCNc1nc(N2CCN(C(=O)CCCCCCCCCCNC(=O)Cn3cc(CCCCCN)nn3)CC2)nc(N2CCN(C(=O)CCCCCCCCCCNC(=O)[C@H]([C@@H](C)CC)n3cc(CCCCCN)nn3)CC2)n1 | -49%[2.33 µM] | ? | ? | ? | 79µM*
Cn1c(=O)c2[nH]c(-c3ccccc3Cl)c(O)c2n(C)c1=O | 45µM* | 49% | 22µM* | -26% | 7%
Cc1nn(C(=O)c2ccc(Cl)cc2)c(C)c1S(=O)(=O)N1CCCCCC1 | 21%[59 µM] | 26%[57 µM] | 26% | 9% | 37%
C[C@@H]1CN([C@H](C)CO)C(=O)CCCn2cc(nn2)CO[C@H]1CN(C)C(=O)c1ccc2ccn(C)c2c1 | · | · | 7% | · | ·
Cc1cccc(CNC(=O)c2cc3cc(S(=O)(=O)N4CCCCC4)ccc3n2C)c1 | 14%[59 µM] | 22%[57 µM] | 9% | 5% | -10%
Cc1ccc(NC(=O)C[n+]2cc(-c3ccc(C)cc3)n3c2CCC3)cc1 | -49% | 17% | -25% | 4% | 8.9µM*
COc1ccc(NC(C)=O)c([N+](=O)[O-])c1[N+](=O)[O-] | · | 8% | -1% | · | -17%
CCOC(=O)c1ccc(NC(=O)C2CCCN(c3ncnc4onc(C)c34)C2)cc1 (stereo unspecified) | 2%[59 µM] | 8% | 9% | 8%[57.1 µM] | -3%
CCCC(=O)Nc1sc(C)c(-c2ccc(C(C)CC)cc2)c1C#N (stereo unspecified) | 6% | 16% | 1% | -37% | -11%
Cc1ccc(-n2c(=O)c3ccc(C(=O)NCc4ccccc4Cl)cc3n(Cc3cccc(F)c3)c2=O)cc1 | ? | 32% | 0% | · | -6%
C/C(=N\NC(=O)CN(c1ccc(C)cc1)S(C)(=O)=O)c1cccs1 | -4% | 9% | 7% | -2% | -9%
COCCCNCCOc1ccc(C(C)(C)c2ccccc2)cc1 | 20µM* | 9% | -9% | ? | 18µM*
Cc1ccc(S(=O)(=O)/N=C(/c2ccc(F)cc2)N2CCCCC2)cc1 | 1%[59 µM] | 7% | 4% | -7% | -10%
SMILES | G9a block | HP1b binding inh | GLS inhibitor | BAZ2B inh | JMJD2A Tudor inh
Cc1ccc(C)c(N2CCN(Cc3nnc(-c4ccc5c(c4)OCO5)o3)CC2)c1 | -8%[59 µM] | 2% | 7% | -28% | ?
Cc1nnc(NC(=O)COc2ccc3c(C)cc(=O)oc3c2)s1 | 8.9µM* | 6% | 18% | ? | -22%
O=C(CC1Nc2ccccc2NC1=O)NCCc1ccccc1 (stereo unspecified) | 11µM* | 53% | 4% | 5% | -18%[57.1 µM]
COc1ccccc1CNS(=O)(=O)c1ccc(F)c(C(=O)Nc2cc(Cl)ccc2OC)c1 | 4%[59 µM] | 38% | 3% | 2% | -25%
COc1ccc(N(CC(=O)NCCc2ccccc2)S(=O)(=O)c2ccccc2)c(OC)c1 | 4%[59 µM] | 29% | -7% | -17% | -15%
COc1ccc(CCNC(=O)c2cccc(-n3cnc4cccnc43)c2C)cc1OC | -29%[59 µM] | 27% | -6% | -8% | -7%
Cc1nnc2c(Nc3cccc(O)c3)nc3ccccc3n12 | -3%[59 µM] | 31% | 3% | ? | -33%
CC/C(=C\C(=O)c1cccnc1)Nc1ccc(C)c(C)c1 | 40µM* | ? | 10% | -54% | 50µM*
CC(=O)N1CCC(N(C(=O)Nc2ccc(C)c(C)c2)C2CCCC2)CC1 | ? | 25% | 6% | 8% | -7%
CCCC(c1nnnn1CC(=O)OCC)N(Cc1cc2ccc(C)cc2[nH]c1=O)C1CCCC1 (stereo unspecified) | 3% | 24% | 1% | 7% | 4%
O=C(C1=NN[C@@H]2C(=O)N(c3cccc(C(F)(F)F)c3)C(=O)[C@H]12)c1cnccn1 | 40µM* | 46% | -6% | -34% | ?
Cc1cc(C(=O)OCC(=O)c2ccc(Cl)c([N+](=O)[O-])c2)c2cccc(C)c2n1 | ? | -10% | 1% | ? | 22µM*
COC(=O)C[C@@H]1C[C@H]2c3cc(NC(=O)Nc4ccccc4F)ccc3O[C@H]2[C@H](CO)O1 | · | · | 5% | · | ·
CCOC(=O)N1CCC(NC2CCCCCCC2)CC1 | -43%[59 µM] | 26% | -1% | 29% | 7%
COc1ccc(-c2nc3ccccc3n3c(-c4cccc(C)c4)c4c(=O)n(C)c(=O)n(C)c4c23)cc1 | 0%[59 µM] | 14% | -2% | 1% | -16%
CCCCC[C@H](O)/C=C/C1=C(C/C=C\CCCC(=O)O)C(=O)CC1 | 31%[59 µM] | · | · | · | ·
COc1ccc(/C=N/Nc2nncc3ccccc23)cc1 | ? | 27% | 0% | 25µM* | 28µM*
CC(=O)NC1[C@H](O)C[C@@](O)(C(=O)O)O[C@H]1[C@H](O)[C@H](O)CO (stereo partly specified) | -8%[12.7 µM] | · | 7% | · | ·
CN(c1ccccc1)c1ccc(/C=C(\C#N)c2nnc3n2CCCCC3)cc1[N+](=O)[O-] | 40µM* | ? | 3% | 45µM* | 45µM*
N#CC1=C2SCN(Cc3ccco3)CN2C(=O)CC1c1ccc(Cl)cc1 (stereo unspecified) | 1µM* | ? | -15% | · | ?
O=C1CC(Nc2ccc(N3CCOCC3)cc2)C(=O)N1CCc1ccccc1 (stereo unspecified) | -11%[59 µM] | 11% | 26% | -5% | -19%
CCc1ccc(C2NC(C(=O)O)CS2)cc1 (stereo unspecified) | 3.5µM* | · | · | ? | ·
COc1ccc(N/C=C2\CCc3ccccc3C2=O)cc1 | 2µM* | 54% | 13% | 14% | 15%

Screening results (PubChem BioAssay)
